A selection: hits, their analogues and other compounds. The true share with any hit is near 19%.
HT1080 IDH1KD tx: toxicity to HT-1080 IDH1 knockdown cells (counter line); HT-1080 IDH1 knockdown viability, ATP luminescence, 48 h; Potency, µM (top dose mostly 46.1 µM), for the others: at the highest dose activity, negative = toxicity, most hits filed as cytotoxic; actives 2% (n = 360,000); AID 686971;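 note: potency is the fitted concentration of half-maximal effect; 0% = DMSO wells and -100% = cell-free medium wells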
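HT-1080-IDH1KD cells (IDH1 knocked down), 750/well in RPMI with 5% FBS, treated with compound 48 h at 37 degrees C. Viability by CellTiter-Glo luminescence, normalised to DMSO and no-cell wells; concentration-response curves classed.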
ELG1 repair inh: ELG1-dependent DNA repair inhibition | AID 504467 | actives 2.3% (n = 330,000) | Potency, µM (titrated, usually from 46.1 µM), inactives show at the top dose activity change, negative = inhibition, hits mostly inhibitors | HEK293T ELG1-luciferase reporter, luminescence, 16 h; DNA damage induced by 5-fluorouridine; note: potency is the fitted concentration of half-maximal effect; nearly all actives have a fitted effect of over 55% in size
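HEK293T cells expressing luciferase-tagged ELG1 (2,000/well) received 5-Fluorouridine plus compound or DMSO for 16 hr at 37 °C. Luciferase was read by ONE-Glo luminescence after 30 min at room temperature.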
HT1080-NT tox: kills 2HG-producing HT-1080-NT fibrosarcoma cells. HT-1080-NT fibrosarcoma viability, CellTiter-Glo ATP luminescence, 48 h. Potency, µM (top dose mostly 46.1 µM), inactives show at the top dose activity, negative = less viability, hits mostly cytotoxic. actives 1.6% (n = 360,000). AID 686970;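 note: NT is the 2HG producing partner of a matched IDH1 knockdown line; potency is the fitted concentration of half-maximal effect; 0% = DMSO-treated cells and -100% = media-only wells without cells; nearly all actives have a fitted effect of over 55% in size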
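Toxicity toward the 2HG-producing NT line was scored as %Activity, normalised to DMSO and no-cell wells, from CellTiter-Glo luminescence after 48 hours' treatment.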
TDP1 cell CPT: growth inhibition of DT40 Tdp1-/-;hTDP1 cells with camptothecin (screen for TDP1 inhibitors); chicken DT40 Tdp1-/-;hTDP1 cells + 20 nM CPT, ATP luminescence, 48 h; Potency, µM (highest dose often 46.2 µM), without a hit: at the highest dose activity change, negative = growth inhibition, hits mostly inhibitors; actives 12% (n = 420,000); note: potency is the fitted concentration of half-maximal effect; nearly all actives have a fitted effect of over 55% in size
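Chicken DT40 Tdp1-/- cells complemented with human TDP1, 400 cells/well, exposed to compounds plus 20 nM camptothecin for at least 48 h at 37 C; viability read as ATP content by CellTiter-Glo luminescence.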
TDP1 cell noCPT: qHTS for Inhibitors of human tyrosyl-DNA phosphodiesterase 1 (TDP1): qHTS in cells in absence of CPT; DT40 Tdp1-/- hTDP1 cells, no CPT, ATP luminescence, 48 h; Potency, µM (top dose mostly 46.2 µM), for inactives: at the highest dose activity change, negative = growth inhibition, most hits filed as inhibitors; actives 15% (n = 420,000); AID 686978, 2013; note: potency is the fitted concentration of half-maximal effect; nearly all actives have a fitted effect of over 55% in size
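Compound effects on proliferation are scored in DT40 Tdp1-/-;hTDP1 cells in the absence of CPT. ATP levels (CellTiter-Glo luminescence) are recorded after a ≥48 hr, 37 °C incubation.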
IL-1B inflam inh: inhibitors of inflammasome signaling (IL-1 beta secretion); THP-1 LPS/ATP IL-1B secretion, AlphaLISA, 16 h; hits give low values; activity change, % at 57.5 µM; actives 4.7% (n = 360,000); in the data active = activity change below about -50%; inconclusive = mostly about -30% to -49%
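THP-1 cells pretreated 1 hr with compounds (up to 57.5 uM final), then stimulated with LPS (250 ng/mL final) plus ATP (1.25 mM final); secreted IL-1B measured by AlphaLISA after 16 hr, decreased signal indicating inhibition.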
* = called active by the depositor; ? = inconclusive; · = not tested or not shown. Unless noted, calls come from the whole dose curve; as a rule, active = well fitted curve in the direction sought with a large enough effect; inconclusive = small, poorly fitted or top-dose-only effect, or another doubt; inactive = no such curve, though single readings can be large; an effect the other way counts as inactive or inconclusive. Unless noted, % is set by controls: 0 for no effect and ±100 for the full control effect.

SMILES	HT1080 IDH1KD tx	ELG1 repair inh	HT1080-NT tox	TDP1 cell CPT	TDP1 cell noCPT	IL-1B inflam inh
O=C(CSc1nc2ccc(NC(=O)c3ccccc3C(=O)O)cc2s1)Nc1ccc(F)c([N+](=O)[O-])c1	-17.3%	?	?	7.4%	-5.6%	-60.7*
CC(C)(C)c1ccc(N2C(=O)CSC2c2cccnc2)cc1 (stereo unspecified)	-1.2%	0.0%	0.9%	?	8.2µM*	13.0
Cc1cc(C)cc(-n2ccnc2SCC(=O)Nc2nc3ccc(C)cc3s2)c1	·	·	·	-25.9%	-13.0%	·
CCN1CCCC1CNC(=O)c1ccc2c(c1)NC(=O)/C(=C\c1ccc(OC)c(OC)c1)S2 (stereo unspecified)	?	?	-20.1%	?	16.4µM*	26.4
CCOC(=O)C1=C(N)Oc2cc(O)ccc2C1c1cccnc1 (stereo unspecified)	-0.4%	-13.1%	-0.6%	23.1µM*	?	17.4
CC(C)CC(=O)/C=C/n1c(=S)oc2ccccc21	?	?	-10.7%	3.26µM*	2.31µM*	-106.0*
COc1ccc(-c2csc(C(C)(O)c3ccncc3)n2)cc1OC (stereo unspecified)	-26.7%	·	-10.4%	?	?	21.9
N#Cc1ccc(C(=O)N2CCC3CC2c2cc(N4CCCCC4)ccc23)cc1 (stereo unspecified)	-0.8%	·	-1.9%	16.4µM*	16.4µM*	10.4
CC(=O)OCCN(C)c1cc(SC(C)C)c2nonc2c1[N+](=O)[O-]	?	2.0%	?	13µM*	16.4µM*	-68.3*
CN(C)S(=O)(=O)c1ccc2oc(SCC(=O)c3c(N)n(C4CC4)c(=O)[nH]c3=O)nc2c1	0.0%	?	10.5%	-8.2%	4.11µM*	21.9
CCOC(=O)N1CCN(C(=O)CN(Cc2ccc(Cl)cc2)S(=O)(=O)c2ccccc2)CC1	0.9%	?	0.9%	?	20.6µM*	-10.9
CC(C)Sc1nc(SCC(=O)NCc2ccco2)c2c3c(sc2n1)COC(C)(C)C3	-2.2%	2.31µM*	-2.8%	?	?	1.1
CCOC(=O)NC(=O)c1cn(CCNCCO)c(=O)[nH]c1=O	11.8%	-8.0%	12.8%	7.8%	4.4%	12.5
CCN(c1ccccc1)S(=O)(=O)c1ccc(C(=O)N2CCOCC2)cc1	7.7%	17.1%	11.2%	-12.5%	-0.9%	6.9
CC(C)C(=O)O/N=C(\N)c1ccc(Oc2ccc(Cl)cc2)c([N+](=O)[O-])c1	-2.2%	-5.5%	3.3%	-9.2%	?	·
CCc1ccc(N2CCn3c2nc2c3c(=O)n(Cc3ccc(F)cc3)c(=O)n2C)cc1	·	·	·	1.7%	-9.6%	·
CCOC(=O)CSc1nc2ccc(NC(=O)c3ccc(Cl)cc3)cc2s1	·	·	·	-27.0%	?	·
CC(=O)N1CCc2cc(S(=O)(=O)N3CCc4ccccc43)ccc21	-18.0%	0.3%	0.0%	13µM*	?	6.6
COc1ccc(-c2csc(N(CC3CCCO3)C(=O)c3ccc(C)cc3)n2)cc1 (stereo unspecified)	?	?	-26.3%	25.9µM*	23.1µM*	-19.4
COc1cc2nc(SCc3ccc(C(F)(F)F)cc3)n(Cc3cccs3)c(=N)c2cc1OC	-1.7%	-14.6%	0.1%	-5.4%	20.9%	-5.8
CC(C)C[C@H](NC(=O)c1nc[nH]c1C(=O)N1CCN(C(=O)OC(C)(C)C)CC1)C(=O)OC(C)(C)C	-10.3%	-6.5%	-33.3%	?	?	-0.4
O=C(Nc1cccc(C(=O)OCc2cc(=O)n3nc(C4CC4)sc3n2)c1)c1cccc(Cl)c1	·	·	·	11.6µM*	16.4µM*	·
Cc1ccc(-n2c(=O)c3oc4ccccc4c3n(Cc3cccc(F)c3)c2=O)cc1C	·	·	·	25.9µM*	?	·
COCOCCn1cc(CN2CCS(=O)(=O)N(Cc3ccc(-c4ccc(OC)c(OC)c4)cc3)C(CC(C)C)C2=O)nn1 (stereo unspecified)	-12.4%	·	-17.0%	20.6µM*	18.4µM*	-9.7
COc1ccc(/C=C/c2nc(S(=O)(=O)c3ccccc3)c(NCCCN(C)C)o2)cc1OC	-16.4%	20.1%	-8.7%	-6.6%	-3.0%	-15.1
SMILES	HT1080 IDH1KD tx	ELG1 repair inh	HT1080-NT tox	TDP1 cell CPT	TDP1 cell noCPT	IL-1B inflam inh
Cc1ccc(-c2nc(C(=O)NCC3CCCO3)cc3c2[nH]c2ccccc23)cc1 (stereo unspecified)	-28.3%	?	?	2.31µM*	1.84µM*	-59.5*
O=C(O)COc1ccc(/C=N/NC(=O)Cc2ccc(Cl)cc2)cc1	-0.6%	-4.7%	0.2%	-2.9%	10.6%	-2.6
N=C1CCCC1C(=S)SCCC(N)=O (stereo unspecified)	5.0%	·	2.6%	13.3%	1.4%	10.7
NS(=O)(=O)c1ccc(-c2ccc(/C=N/NC(=O)c3ccc([N+](=O)[O-])cc3)o2)cc1	-2.0%	-9.2%	-0.4%	-13.5%	7.7%	-3.6
C=CCn1c(C)cc(C(=O)CSc2nnc(Cc3ccccc3)o2)c1C	17.7%	27.9%	19.0%	-2.3%	-15.9%	6.6
COC(=O)CS(=O)(=O)c1cccc2cccnc12	2.7%	-2.2%	0.3%	?	13.1%	0.3
COc1ccc(-c2nc(CCl)cs2)cc1	1.2%	?	-5.4%	8.2µM*	5.8µM*	0.0
COc1ccc(-c2ccc(C#N)c(SCC(=O)Nc3sc4c(c3C#N)CCC4)n2)cc1OC	5.8%	?	1.8%	23.1µM*	14.6µM*	-4.8
O=C(COc1ccccc1)Nc1ccccc1NS(=O)(=O)c1cccs1	0.9%	-5.0%	-0.2%	1.9%	-10.7%	47.6
O=C1C(=O)N(C2CCN(C(=O)c3ccc(Cl)cc3)CC2)CCN1Cc1ccc(F)cc1	·	·	·	-29.7%	?	·
CCc1ccc(CN(C)C(=O)c2cc(COc3ccc(-n4cncn4)cc3)on2)cc1	1.4%	-12.5%	1.9%	?	14.6µM*	?
